Data as given in publication PMC7862700, “An all-to-all approach to the identification of sequence-specific readers for epigenetic DNA modifications on cytosine”.

Legend:
Assay in all cases: DAPPL (digital affinity profiling via proximity ligation, sequencing); 10 mM Tris-HCl pH 7.5, 50 mM NaCl, 1 mM DTT, 4% glycerol, room temperature, 30 min; GST-TFs on glutathione beads, 16-mer random dsDNA library, 0.1% formaldehyde crosslink after washing; high values mean tight binding
[1] = biological target: T1, FLI1 (Homo sapiens, UniProt Q01543 1-452); conditions: protein: recombinant; tags: N-terminal GST; dsDNA, one strand shown
T1 sequence: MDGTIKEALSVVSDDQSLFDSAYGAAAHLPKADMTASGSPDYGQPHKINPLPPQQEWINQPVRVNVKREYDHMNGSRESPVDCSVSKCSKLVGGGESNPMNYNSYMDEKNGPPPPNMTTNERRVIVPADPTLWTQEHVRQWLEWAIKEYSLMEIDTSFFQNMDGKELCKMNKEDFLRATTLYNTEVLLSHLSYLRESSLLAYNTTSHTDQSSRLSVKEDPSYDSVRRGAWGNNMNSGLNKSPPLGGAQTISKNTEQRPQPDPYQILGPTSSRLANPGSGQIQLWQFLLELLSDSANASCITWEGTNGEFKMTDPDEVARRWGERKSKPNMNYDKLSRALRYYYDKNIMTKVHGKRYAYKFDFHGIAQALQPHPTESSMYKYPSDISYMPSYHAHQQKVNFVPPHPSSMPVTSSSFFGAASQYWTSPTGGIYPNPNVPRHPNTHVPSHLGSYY
In short: (§1)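 Beads coated with glutathione captured GST-fused human transcription factors that had been expressed in yeast, and the factors were then given DNA barcodes and pooled with a tag-only sample. The pools were incubated with 200 nmole of a random double-stranded 16-mer DNA library in Tris/NaCl/DTT/glycerol buffer for 30 min at room temperature, washed, crosslinked with 0.1% formaldehyde and proximity-ligated with BsaI/T4 ligase at 37 °C for 1 h. PCR amplification and Illumina NextSeq500 sequencing came last. Binding signal is each hexamer's read frequency for a factor divided by its frequency for the tag-only sample.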

[2] = biological target: T2, ELK1 (Homo sapiens, UniProt P19419 1-428); conditions: protein: recombinant; tags: N-terminal GST; dsDNA, one strand shown
T2 sequence: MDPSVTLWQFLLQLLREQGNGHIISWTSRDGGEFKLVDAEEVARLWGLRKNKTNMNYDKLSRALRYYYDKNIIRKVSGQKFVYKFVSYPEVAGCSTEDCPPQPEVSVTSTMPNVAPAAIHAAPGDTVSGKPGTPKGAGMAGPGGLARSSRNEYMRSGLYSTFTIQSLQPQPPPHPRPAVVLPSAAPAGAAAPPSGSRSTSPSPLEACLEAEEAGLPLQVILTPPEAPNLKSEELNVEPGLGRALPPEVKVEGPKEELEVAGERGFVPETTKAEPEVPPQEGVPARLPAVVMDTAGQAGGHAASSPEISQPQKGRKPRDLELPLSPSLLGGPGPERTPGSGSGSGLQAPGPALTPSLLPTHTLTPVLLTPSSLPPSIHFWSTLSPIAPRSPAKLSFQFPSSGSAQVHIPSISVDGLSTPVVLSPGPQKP
In short: as §1

[3] = biological target: T3, GABPA (Homo sapiens, UniProt Q06546 1-454); conditions: protein: recombinant; tags: N-terminal GST; dsDNA, one strand shown
T3 sequence: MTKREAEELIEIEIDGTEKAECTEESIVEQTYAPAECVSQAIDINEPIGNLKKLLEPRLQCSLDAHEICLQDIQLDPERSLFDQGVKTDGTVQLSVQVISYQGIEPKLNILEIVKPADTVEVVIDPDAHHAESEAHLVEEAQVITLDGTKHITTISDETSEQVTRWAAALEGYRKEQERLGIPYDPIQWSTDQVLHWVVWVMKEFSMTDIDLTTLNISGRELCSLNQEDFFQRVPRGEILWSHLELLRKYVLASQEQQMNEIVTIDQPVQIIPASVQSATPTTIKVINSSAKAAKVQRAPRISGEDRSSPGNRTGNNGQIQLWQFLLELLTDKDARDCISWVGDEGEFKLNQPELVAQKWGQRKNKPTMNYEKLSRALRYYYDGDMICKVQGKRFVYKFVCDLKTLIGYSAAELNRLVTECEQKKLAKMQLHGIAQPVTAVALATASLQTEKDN
In short: as §1

[4] = biological target: T4, ERG (Homo sapiens, UniProt P11308 1-479); conditions: protein: recombinant; tags: N-terminal GST; dsDNA, one strand shown
T4 sequence: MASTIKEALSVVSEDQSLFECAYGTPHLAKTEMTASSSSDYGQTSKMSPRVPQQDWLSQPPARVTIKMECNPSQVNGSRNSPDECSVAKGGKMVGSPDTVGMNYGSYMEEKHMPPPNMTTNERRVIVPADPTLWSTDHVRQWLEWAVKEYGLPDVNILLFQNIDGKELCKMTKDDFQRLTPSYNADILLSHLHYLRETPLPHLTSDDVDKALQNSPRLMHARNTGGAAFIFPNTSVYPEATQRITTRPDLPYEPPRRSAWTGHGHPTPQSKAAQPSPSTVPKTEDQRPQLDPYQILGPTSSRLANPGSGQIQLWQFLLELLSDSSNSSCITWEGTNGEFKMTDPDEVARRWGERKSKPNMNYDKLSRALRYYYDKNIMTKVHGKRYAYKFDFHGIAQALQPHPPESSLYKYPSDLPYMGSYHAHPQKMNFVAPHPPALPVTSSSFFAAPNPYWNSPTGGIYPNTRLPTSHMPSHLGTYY
In short: as §1

[5] = biological target: ELF1 (Homo sapiens, UniProt P32519 1-619); conditions: protein: recombinant; tags: N-terminal GST; dsDNA, one strand shown
ELF1, sequence (P32519 whole entry): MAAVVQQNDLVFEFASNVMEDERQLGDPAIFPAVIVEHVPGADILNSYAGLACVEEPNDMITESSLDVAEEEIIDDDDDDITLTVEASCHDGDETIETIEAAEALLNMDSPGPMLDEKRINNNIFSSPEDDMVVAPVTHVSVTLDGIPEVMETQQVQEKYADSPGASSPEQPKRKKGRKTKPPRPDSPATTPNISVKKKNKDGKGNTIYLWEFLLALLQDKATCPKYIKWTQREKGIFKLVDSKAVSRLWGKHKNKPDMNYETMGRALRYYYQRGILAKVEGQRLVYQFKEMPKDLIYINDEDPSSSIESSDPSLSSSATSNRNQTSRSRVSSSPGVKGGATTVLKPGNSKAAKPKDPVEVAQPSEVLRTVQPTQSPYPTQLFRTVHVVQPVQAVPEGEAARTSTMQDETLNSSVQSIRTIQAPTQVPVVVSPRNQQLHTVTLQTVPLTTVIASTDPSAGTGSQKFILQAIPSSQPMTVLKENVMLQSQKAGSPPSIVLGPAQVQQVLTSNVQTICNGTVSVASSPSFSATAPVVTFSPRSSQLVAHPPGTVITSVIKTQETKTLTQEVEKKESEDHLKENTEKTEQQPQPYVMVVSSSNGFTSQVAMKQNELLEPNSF
In short: as §1

[6] = biological target: T5, EHF (Homo sapiens, UniProt Q9NZC4 1-300); conditions: protein: recombinant; tags: N-terminal GST; dsDNA, one strand shown
T5 sequence: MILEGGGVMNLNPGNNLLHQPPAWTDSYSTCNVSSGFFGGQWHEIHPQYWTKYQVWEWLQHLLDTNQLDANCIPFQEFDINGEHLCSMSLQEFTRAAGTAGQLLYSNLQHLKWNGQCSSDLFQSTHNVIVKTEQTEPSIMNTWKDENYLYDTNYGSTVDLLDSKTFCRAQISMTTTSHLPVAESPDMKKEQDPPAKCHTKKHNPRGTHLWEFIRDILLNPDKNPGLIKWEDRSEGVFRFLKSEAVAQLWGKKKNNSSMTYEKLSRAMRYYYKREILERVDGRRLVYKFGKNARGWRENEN
In short: as §1

[7] = biological target: SPI1 (Homo sapiens, UniProt P17947 1-270); conditions: protein: recombinant; tags: N-terminal GST; dsDNA, one strand shown
In short: as §1

[8] = biological target: SPIB (Homo sapiens, UniProt Q01892 1-262); conditions: protein: recombinant; tags: N-terminal GST; dsDNA, one strand shown
SPIB, sequence (Q01892 whole entry): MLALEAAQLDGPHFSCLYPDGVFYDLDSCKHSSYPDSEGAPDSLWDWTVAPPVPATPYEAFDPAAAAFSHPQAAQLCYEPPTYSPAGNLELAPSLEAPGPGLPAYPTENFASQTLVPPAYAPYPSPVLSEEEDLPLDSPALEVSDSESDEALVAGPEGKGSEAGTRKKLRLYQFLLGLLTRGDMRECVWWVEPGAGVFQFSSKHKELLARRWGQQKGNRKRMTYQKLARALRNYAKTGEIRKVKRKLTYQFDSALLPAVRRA
In short: as §1

[9] = biological target: T6, ELK3 (Homo sapiens, UniProt P41970 1-407); conditions: protein: recombinant; tags: N-terminal GST; dsDNA, one strand shown
T6 sequence: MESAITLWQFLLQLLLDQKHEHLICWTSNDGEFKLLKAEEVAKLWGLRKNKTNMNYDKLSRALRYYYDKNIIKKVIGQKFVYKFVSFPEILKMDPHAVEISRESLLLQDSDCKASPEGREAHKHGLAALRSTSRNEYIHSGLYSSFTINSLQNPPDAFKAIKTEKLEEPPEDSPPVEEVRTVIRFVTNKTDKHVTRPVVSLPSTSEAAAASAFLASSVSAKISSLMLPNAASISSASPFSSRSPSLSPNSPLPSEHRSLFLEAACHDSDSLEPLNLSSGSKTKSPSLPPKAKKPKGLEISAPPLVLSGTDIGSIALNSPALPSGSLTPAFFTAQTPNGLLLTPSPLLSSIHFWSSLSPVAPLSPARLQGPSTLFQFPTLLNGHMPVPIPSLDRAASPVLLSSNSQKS
In short: as §1

[10] = biological target: T7, FEV (Homo sapiens, UniProt Q99581 1-238); conditions: protein: recombinant; tags: N-terminal GST; dsDNA, one strand shown
T7 sequence: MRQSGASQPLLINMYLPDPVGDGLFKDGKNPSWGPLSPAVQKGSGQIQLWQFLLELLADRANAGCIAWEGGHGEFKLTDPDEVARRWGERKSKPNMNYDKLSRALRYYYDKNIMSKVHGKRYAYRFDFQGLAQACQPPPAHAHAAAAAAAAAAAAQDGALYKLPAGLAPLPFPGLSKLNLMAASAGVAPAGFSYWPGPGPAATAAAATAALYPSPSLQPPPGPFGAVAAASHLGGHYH
In short: as §1

[11] = biological target: ETV5 (Homo sapiens, UniProt P41161 1-510); conditions: protein: recombinant; tags: N-terminal GST; dsDNA, one strand shown
ETV5, sequence (P41161 whole entry): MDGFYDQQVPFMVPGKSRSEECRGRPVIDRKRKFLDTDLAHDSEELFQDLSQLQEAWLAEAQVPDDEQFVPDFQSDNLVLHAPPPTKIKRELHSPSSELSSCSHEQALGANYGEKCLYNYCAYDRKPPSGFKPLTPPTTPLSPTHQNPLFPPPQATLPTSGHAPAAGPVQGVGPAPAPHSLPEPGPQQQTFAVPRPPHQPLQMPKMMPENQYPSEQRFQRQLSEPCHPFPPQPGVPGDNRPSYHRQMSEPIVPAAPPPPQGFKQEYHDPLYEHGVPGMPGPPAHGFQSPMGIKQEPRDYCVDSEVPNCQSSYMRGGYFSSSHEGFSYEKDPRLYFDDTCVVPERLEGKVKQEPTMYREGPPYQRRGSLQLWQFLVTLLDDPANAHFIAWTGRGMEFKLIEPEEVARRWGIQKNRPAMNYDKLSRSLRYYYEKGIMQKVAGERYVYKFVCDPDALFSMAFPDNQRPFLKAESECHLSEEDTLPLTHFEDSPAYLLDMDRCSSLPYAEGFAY
In short: as §1

[12] = biological target: HSF1 (Homo sapiens, UniProt Q00613 1-529); conditions: protein: recombinant; tags: N-terminal GST; chain copies: 3; dsDNA, one strand shown
HSF1, sequence (Q00613 whole entry): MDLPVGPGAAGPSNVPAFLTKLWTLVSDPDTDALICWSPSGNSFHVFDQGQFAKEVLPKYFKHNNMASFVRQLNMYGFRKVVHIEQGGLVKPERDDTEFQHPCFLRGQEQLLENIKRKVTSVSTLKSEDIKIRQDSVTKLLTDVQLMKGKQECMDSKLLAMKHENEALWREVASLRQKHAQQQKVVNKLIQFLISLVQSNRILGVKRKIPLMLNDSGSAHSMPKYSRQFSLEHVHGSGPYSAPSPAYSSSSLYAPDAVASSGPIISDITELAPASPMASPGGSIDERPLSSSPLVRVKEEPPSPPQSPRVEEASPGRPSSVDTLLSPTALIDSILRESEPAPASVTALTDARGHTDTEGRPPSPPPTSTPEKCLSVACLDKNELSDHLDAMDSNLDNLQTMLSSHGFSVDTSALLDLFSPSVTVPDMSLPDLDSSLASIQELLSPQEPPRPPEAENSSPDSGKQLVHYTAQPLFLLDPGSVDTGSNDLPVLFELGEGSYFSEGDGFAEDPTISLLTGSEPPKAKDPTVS
In short: as §1

[13] = biological target: T8, SPIC (Homo sapiens, UniProt Q8N5J4 1-248); conditions: protein: recombinant; tags: N-terminal GST; dsDNA, one strand shown
T8 sequence: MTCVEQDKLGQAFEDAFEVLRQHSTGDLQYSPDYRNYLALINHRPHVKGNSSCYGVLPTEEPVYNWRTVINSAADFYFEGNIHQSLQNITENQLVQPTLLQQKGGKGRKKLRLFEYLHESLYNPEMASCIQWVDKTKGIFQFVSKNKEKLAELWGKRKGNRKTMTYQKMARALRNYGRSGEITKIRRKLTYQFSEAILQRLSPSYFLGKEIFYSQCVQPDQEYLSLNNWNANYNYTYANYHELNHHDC
In short: as §1

[14] = biological target: ELF4 (Homo sapiens, UniProt Q99607 1-663); conditions: protein: recombinant; tags: N-terminal GST; dsDNA, one strand shown
ELF4, sequence (Q99607 whole entry): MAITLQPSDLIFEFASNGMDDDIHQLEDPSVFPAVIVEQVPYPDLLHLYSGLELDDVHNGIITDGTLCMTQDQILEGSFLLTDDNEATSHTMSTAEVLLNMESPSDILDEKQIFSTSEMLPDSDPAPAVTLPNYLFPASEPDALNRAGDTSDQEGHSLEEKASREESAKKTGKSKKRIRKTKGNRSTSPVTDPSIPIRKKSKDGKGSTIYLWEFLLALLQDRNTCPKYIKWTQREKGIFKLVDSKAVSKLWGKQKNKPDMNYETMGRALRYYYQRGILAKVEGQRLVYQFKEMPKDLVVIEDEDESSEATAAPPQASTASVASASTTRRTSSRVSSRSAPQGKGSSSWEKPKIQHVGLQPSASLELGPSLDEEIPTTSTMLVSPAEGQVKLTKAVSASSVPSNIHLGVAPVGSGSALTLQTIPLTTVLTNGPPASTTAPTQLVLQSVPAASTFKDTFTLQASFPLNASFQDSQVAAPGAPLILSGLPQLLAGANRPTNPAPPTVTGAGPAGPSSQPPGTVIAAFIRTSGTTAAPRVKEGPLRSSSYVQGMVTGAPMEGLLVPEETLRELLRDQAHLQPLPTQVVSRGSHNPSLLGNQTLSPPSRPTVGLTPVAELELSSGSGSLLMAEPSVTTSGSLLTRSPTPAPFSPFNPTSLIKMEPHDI
In short: as §1

[15] = biological target: T9, ELK4 (Homo sapiens, UniProt P28324-2 1-405); conditions: protein: recombinant; tags: N-terminal GST; dsDNA, one strand shown
T9 sequence: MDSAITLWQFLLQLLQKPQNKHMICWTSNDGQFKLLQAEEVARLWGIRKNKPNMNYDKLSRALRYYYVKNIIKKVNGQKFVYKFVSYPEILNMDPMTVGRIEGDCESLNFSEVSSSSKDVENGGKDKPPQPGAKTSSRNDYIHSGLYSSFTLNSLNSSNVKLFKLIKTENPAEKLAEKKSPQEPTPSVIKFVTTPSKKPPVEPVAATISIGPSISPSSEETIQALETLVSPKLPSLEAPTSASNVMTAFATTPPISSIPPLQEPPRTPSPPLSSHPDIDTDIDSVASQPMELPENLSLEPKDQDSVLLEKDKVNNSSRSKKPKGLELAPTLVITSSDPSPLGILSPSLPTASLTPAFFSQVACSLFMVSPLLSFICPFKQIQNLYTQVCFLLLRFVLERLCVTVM
In short: as §1

[16] = biological target: T10, ETV2 (Homo sapiens, UniProt O00321 1-342); conditions: protein: recombinant; tags: N-terminal GST; dsDNA, one strand shown
T10 sequence: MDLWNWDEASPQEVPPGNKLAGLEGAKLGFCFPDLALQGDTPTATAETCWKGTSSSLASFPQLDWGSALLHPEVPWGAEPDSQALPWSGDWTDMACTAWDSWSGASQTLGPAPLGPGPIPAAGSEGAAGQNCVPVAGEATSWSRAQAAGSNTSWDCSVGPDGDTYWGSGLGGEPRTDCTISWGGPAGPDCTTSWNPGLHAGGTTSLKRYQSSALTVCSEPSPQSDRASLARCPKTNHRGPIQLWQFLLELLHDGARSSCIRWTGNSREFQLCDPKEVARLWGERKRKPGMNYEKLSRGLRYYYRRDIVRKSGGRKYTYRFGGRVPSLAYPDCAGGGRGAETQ
In short: as §1

[17] = biological target: T11, ELF3 (Homo sapiens, UniProt P78545 1-371); conditions: protein: recombinant; tags: N-terminal GST; dsDNA, one strand shown
T11 sequence: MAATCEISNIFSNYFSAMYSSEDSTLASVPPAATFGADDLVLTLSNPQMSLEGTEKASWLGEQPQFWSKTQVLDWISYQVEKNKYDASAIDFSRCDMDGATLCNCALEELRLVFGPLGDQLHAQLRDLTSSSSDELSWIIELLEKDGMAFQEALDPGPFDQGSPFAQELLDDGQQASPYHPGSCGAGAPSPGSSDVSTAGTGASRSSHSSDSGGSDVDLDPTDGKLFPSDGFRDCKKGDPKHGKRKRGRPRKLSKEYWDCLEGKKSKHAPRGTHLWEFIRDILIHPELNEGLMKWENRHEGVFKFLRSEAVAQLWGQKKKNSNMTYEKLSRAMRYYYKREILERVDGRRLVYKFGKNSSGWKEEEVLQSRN
In short: as §1

[18] = biological target: CRX (Homo sapiens, UniProt O43186 1-299); conditions: protein: recombinant; tags: N-terminal GST; dsDNA, one strand shown
CRX, sequence (O43186 whole entry): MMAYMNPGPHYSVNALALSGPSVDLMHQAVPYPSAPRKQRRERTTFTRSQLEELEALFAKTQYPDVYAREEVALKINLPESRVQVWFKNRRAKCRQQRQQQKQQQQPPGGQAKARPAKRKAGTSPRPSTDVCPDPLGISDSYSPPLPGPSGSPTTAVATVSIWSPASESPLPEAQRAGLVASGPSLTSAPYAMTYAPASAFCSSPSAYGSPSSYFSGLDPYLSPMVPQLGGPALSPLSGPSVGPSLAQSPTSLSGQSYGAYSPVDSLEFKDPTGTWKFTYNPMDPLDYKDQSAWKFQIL
In short: as §1

[19] = biological target: ETV1 (Homo sapiens, UniProt P50549 1-477); conditions: protein: recombinant; tags: N-terminal GST; dsDNA, one strand shown
ETV1, sequence (P50549 whole entry): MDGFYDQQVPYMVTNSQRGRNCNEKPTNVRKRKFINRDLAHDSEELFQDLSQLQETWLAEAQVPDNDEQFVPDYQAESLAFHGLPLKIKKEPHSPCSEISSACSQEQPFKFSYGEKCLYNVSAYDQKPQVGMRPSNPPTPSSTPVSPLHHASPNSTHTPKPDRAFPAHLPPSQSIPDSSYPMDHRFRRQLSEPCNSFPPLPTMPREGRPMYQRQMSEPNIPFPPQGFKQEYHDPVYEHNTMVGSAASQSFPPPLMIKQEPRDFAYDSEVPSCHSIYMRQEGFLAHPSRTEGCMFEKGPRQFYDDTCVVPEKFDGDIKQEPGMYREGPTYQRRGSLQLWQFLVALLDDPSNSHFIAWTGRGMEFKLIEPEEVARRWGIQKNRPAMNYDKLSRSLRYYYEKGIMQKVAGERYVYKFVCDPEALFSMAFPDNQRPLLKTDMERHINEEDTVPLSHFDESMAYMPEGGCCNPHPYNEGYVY
In short: as §1

TCGCTC
binding signal [1]: 1.25 fold enrichment (6-mer frequency, TF over GST control)
binding signal [2]: 1.27 fold enrichment (6-mer frequency, TF over GST control)
binding signal [3]: 1.35 fold enrichment (6-mer frequency, TF over GST control)
binding signal [4]: 1.26 fold enrichment (6-mer frequency, TF over GST control)
binding signal [5]: 1.29 fold enrichment (6-mer frequency, TF over GST control)
binding signal [6]: 1.19 fold enrichment (6-mer frequency, TF over GST control)
binding signal [7]: 1.29 fold enrichment (6-mer frequency, TF over GST control)
binding signal [8]: 1.27 fold enrichment (6-mer frequency, TF over GST control)
binding signal [9]: 1.37 fold enrichment (6-mer frequency, TF over GST control)
binding signal [10]: 1.23 fold enrichment (6-mer frequency, TF over GST control)
binding signal [11]: 1.24 fold enrichment (6-mer frequency, TF over GST control)
binding signal [12]: 1.25 fold enrichment (6-mer frequency, TF over GST control)
binding signal [13]: 1.24 fold enrichment (6-mer frequency, TF over GST control)
binding signal [14]: 1.31 fold enrichment (6-mer frequency, TF over GST control)
binding signal [15]: 1.29 fold enrichment (6-mer frequency, TF over GST control)
binding signal [16]: 1.22 fold enrichment (6-mer frequency, TF over GST control)
binding signal [17]: 1.4 fold enrichment (6-mer frequency, TF over GST control)
binding signal [18]: 1.12 fold enrichment (6-mer frequency, TF over GST control)
binding signal [19]: 1.38 fold enrichment (6-mer frequency, TF over GST control)
